The list is not random: actives were taken first. Their share in the collection is about 9.4%.
AMA1 RON2 block: qHTS for Inhibitors of AMA1-RON; Towards Development of Antimalarial Drug Lead: Primary Screen | AID 720542, 2013 | actives 0.2% (n = 360,000) | Potency, µM (doses to about 58.2 µM), for inactives: at the highest dose activity change, negative = inhibition, most hits filed as inhibitors | Plasmodium falciparum AMA1 (3D7) - RON2 peptide interaction | AlphaScreen AMA1-biotinylated RON2 peptide binding;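 note: 0% = vehicle wells and -100% = peptide control; nearly all actives have a fitted effect of over 45% in size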
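AMA1 (3D7) with his tag at 25 nM final met compounds first, then biotinylated RON2 peptide at 25 nM; detection used donor plus acceptor beads, 10 µg/mL apiece, read by AlphaScreen after 30 min at room temperature.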
Pf growth 48h: Primary qHTS for delayed death inhibitors of the malarial parasite plastid, 48 hour incubation; P. falciparum luciferase growth in erythrocytes, 48 h; actives 5.9% (n = 310,000); Potency, µM (highest dose often 28.7 µM), inactives show at the highest dose activity change, negative = inhibition, most hits filed as inhibitors; note: % is set by controls: 0 for no effect and ±100 for the full control effect
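Growth was read as firefly luciferase luminescence after a 48 h, 37 C, 5% CO2 exposure of compounds to reporter-bearing P. falciparum cultures (0.1% parasitemia, 2% hematocrit final) in Albumax-supplemented RPMI 1640.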
Pf growth 96h: Primary qHTS for delayed death inhibitors of the malarial parasite plastid, 96 hour incubation. P. falciparum luciferase reporter growth, 96 h. Potency, µM (top dose mostly 28.7 µM), inactives show at the highest dose activity change, negative = inhibition, usual class: inhibitors. actives 6.9% (n = 320,000); note: % is set by controls: 0 for no effect and ±100 for the full control effect
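Parasite growth measured via integrated firefly luciferase reporter in P. falciparum. Infected erythrocytes at 2% hematocrit, 0.05% parasitemia final were treated 96 hours at 37 C under 5% CO2, and luminescence was read.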
SARS PLpro yeast: qHTS of Yeast-based Assay for SARS-CoV PLP; actives 0.19% (n = 330,000); AID 485353, 2010; S. cerevisiae expressing SARS-CoV PLpro, growth rescue; Potency, µM (doses to about 32.9 µM), inactives show top-dose activity, positive = growth rescue, usual class: activators; calls by dose curve; note: 0% is about no effect; nearly all actives have a fitted effect of over 55% in size
Active calls of the source: *; ! = a repeat was not active; [ ] = another dose, or the depositor's remark. Unless noted, calls come from the whole dose curve; as a rule, active = well fitted curve in the direction sought with a large enough effect; inconclusive = small, poorly fitted or top-dose-only effect, or another doubt; inactive = no such curve, though single readings can be large; an effect the other way counts as inactive or inconclusive. Potency is the fitted concentration of half-maximal effect.

For O=C(CN1CCN(C(=O)c2ccco2)CC1)Nc1cccc(S(=O)(=O)N2CCCC2)c1 the results were AMA1 RON2 block -1%, Pf growth 48h inconclusive, Pf growth 96h 10µM* and SARS PLpro yeast 15%.
For O=C(NCc1ccco1)c1nc2c(nnn2Cc2ccccc2Cl)c(=O)[nH]1 the results were AMA1 RON2 block 19%, Pf growth 48h 9.3µM*, Pf growth 96h 0% and SARS PLpro yeast 9%.
Screening Cc1c(C(=O)NCC2COc3ccccc3O2)oc2ccc(S(=O)(=O)N3CC(C)CC(C)C3)cc12 (centres undefined) returned AMA1 RON2 block -4%, Pf growth 48h 8.3µM* and SARS PLpro yeast -6%.
CCCCN(C)C(=S)Nc1ccc(Oc2ccccc2)cc1 was read as AMA1 RON2 block 26%, Pf growth 48h 0%, Pf growth 96h -13% and SARS PLpro yeast -53%.
Screening Cc1cccn2c(=O)c(C(=O)NC3CC(C)CC(C)(C)C3)c(O)nc12 (centres undefined) returned AMA1 RON2 block -5%, Pf growth 48h 3.7µM*, Pf growth 96h inconclusive and SARS PLpro yeast -4%.
CCOc1ccc(C2C=C(c3ccc(F)cc3)Nc3ncnn32)cc1 (centres undefined) was read as AMA1 RON2 block 8%, Pf growth 48h 12µM* and SARS PLpro yeast -11%.
`Cc1ccc(C(NC(=O)Nc2ccccn2)C(Cl)(Cl)Cl)cc1F` (centres undefined) gave AMA1 RON2 block 1%, Pf growth 48h inconclusive, Pf growth 96h 13µM* and SARS PLpro yeast 8%.
CS(=O)(=O)c1ccc(Cl)c(C(=O)NC2CCSc3ccccc32)c1 (centres undefined) was read as AMA1 RON2 block 12%, Pf growth 48h 0%, Pf growth 96h 2% and SARS PLpro yeast 2%.
Screening CC(C)(C)OC(=O)N1CCC(c2c(C(=O)N3CCN(C(=O)c4ccco4)CC3)cnn2-c2cccc(Cl)c2)CC1 returned AMA1 RON2 block -16%, Pf growth 48h 12µM*, Pf growth 96h 1% and SARS PLpro yeast 2%.
For CCc1ccc2c(CN3CCN(S(=O)(=O)c4ccc5c(c4)OCCO5)CC3)cc(=O)oc2c1 the results were AMA1 RON2 block -6%, Pf growth 48h 9.3µM*, Pf growth 96h inconclusive and SARS PLpro yeast -27%.
For O=C(CN1CCN(CC(=O)Nc2ccccc2Cl)CC1)NCC1(N2CCOCC2)CCCCC1 the results were AMA1 RON2 block -6%, Pf growth 48h 10µM*, Pf growth 96h inconclusive and SARS PLpro yeast -2%.
For N#CC(Cc1cccc(CC(C#N)(c2ccccc2)c2ccccc2)c1)(c1ccccc1)c1ccccc1 the results were AMA1 RON2 block -8%, Pf growth 48h 1.2µM*, Pf growth 96h 0.83µM* and SARS PLpro yeast 0%.
Screening COc1cccc(C(=O)N/N=C(/c2ccccc2)c2ccccn2)c1 returned AMA1 RON2 block 96%, Pf growth 48h 9.3µM*, Pf growth 96h inconclusive and SARS PLpro yeast -36%.
Screening CCn1c(CCCOc2ccc(Cl)cc2Cl)n[nH]c1=S returned AMA1 RON2 block 96%, Pf growth 48h 0%, Pf growth 96h -13% and SARS PLpro yeast -1%.
`c1ccc(CCNc2ncnc3scc(C4COc5ccccc5O4)c23)cc1` (centres undefined) gave AMA1 RON2 block inconclusive, Pf growth 96h 15µM* and SARS PLpro yeast -6%.
`O=C(Nc1ccc(-c2nc3ncccc3o2)cc1)c1ccc([N+](=O)[O-])o1` gave AMA1 RON2 block -3%, Pf growth 48h 9.3µM*, Pf growth 96h -2% and SARS PLpro yeast -9%.
`CCOc1ccc(CCNC(=O)c2cc3ccccn3n2)cc1OCC` gave AMA1 RON2 block -4%, Pf growth 96h 18% and SARS PLpro yeast -1%.
`Cc1ccc(C(=O)N[C@H](C(=O)OCC(=O)Nc2cccc(S(N)(=O)=O)c2)C(C)C)cc1` gave AMA1 RON2 block 13%, Pf growth 48h 4%, Pf growth 96h 14% and SARS PLpro yeast -1%.
Screening Cc1ccc(Nc2cc(C)nn2-c2nc(C)cc(=O)[nH]2)cc1 returned AMA1 RON2 block 52%, Pf growth 48h inconclusive, Pf growth 96h -7% and SARS PLpro yeast -28%.
For CCN(c1ccccc1)S(=O)(=O)c1ccc(Cl)c(NC(=O)COC(=O)c2cc(O)c3ccccc3c2O)c1 the results were Pf growth 48h 13µM*, Pf growth 96h 12µM* and SARS PLpro yeast -5%.
For O=C(NCc1ccco1)c1c(O)c2cccc3c2n(c1=O)CCC3 the results were AMA1 RON2 block -3%, Pf growth 48h 13%, Pf growth 96h 13µM* and SARS PLpro yeast 0%.
For CCn1c(=O)cc(SCC(=O)N2CCOCC2)c2ccccc21 the results were AMA1 RON2 block 5%, Pf growth 48h 20%, Pf growth 96h inconclusive and SARS PLpro yeast 4%.
Cc1ccc(C(=O)c2cc(C)sc2NC(=O)CN2CCN(C(=O)c3ccco3)CC2)cc1 was read as AMA1 RON2 block -24%, Pf growth 48h 1.3µM*, Pf growth 96h 7% and SARS PLpro yeast -17%.
O=C(Cc1ccc([N+](=O)[O-])cc1)NCc1cccnc1 was read as AMA1 RON2 block 13%, Pf growth 48h 31%, Pf growth 96h -11% and SARS PLpro yeast 7%.
For Cc1ccc(-c2nnc(Nc3ccc(CC(N)=O)cc3)c3ccccc23)cc1S(N)(=O)=O the results were AMA1 RON2 block -4%, Pf growth 48h 0%[0.00184 µM], Pf growth 96h 39% and SARS PLpro yeast 1%.
For CC(C)c1ccc(C2c3[nH]c4ccccc4c3C[C@H]3C(=O)N(c4ccccc4C(=O)N4CCC[C@H]4C(=O)O)C(=O)N23)cc1 (some centres undefined) the results were AMA1 RON2 block -11%, Pf growth 48h 6.6µM*, Pf growth 96h inconclusive and SARS PLpro yeast -1%.
For CC(C)N(C(=O)Cn1c(-c2ccccc2Cl)nc2ccccc21)c1ccccc1 the results were AMA1 RON2 block -5%, Pf growth 48h inconclusive, Pf growth 96h inconclusive and SARS PLpro yeast 19%.
Cc1cccc(Cn2c(N(C)Cc3ccccc3)nc3c2c(=O)[nH]c(=O)n3C)c1 was read as AMA1 RON2 block -18%, Pf growth 48h 12µM*, Pf growth 96h 13µM* and SARS PLpro yeast -2%.
Screening C=C1C(=O)C=C[C@]2(C)C[C@@H]3OC(=O)[C@](C)(O)[C@H]3C[C@@H]12 returned AMA1 RON2 block 1%, Pf growth 48h 12µM*, Pf growth 96h 15µM* and SARS PLpro yeast -6%.
CCc1cc(=O)oc2c(C)c(OC(C)C(=O)NC3CC(C)(C)NC(C)(C)C3)ccc12 (centres undefined) was read as AMA1 RON2 block -5%, Pf growth 48h inconclusive, Pf growth 96h inconclusive and SARS PLpro yeast -12%.
`O=C(CCC1CCN(C(=O)Cc2c(F)cccc2F)CC1)NC1CC1` gave AMA1 RON2 block 8%, Pf growth 48h -10%, Pf growth 96h 2% and SARS PLpro yeast 2%.
`COC(=O)C1=C(C(=O)c2ccccc2)C(c2ccc(OC)c(OC)c2)Nc2nnnn21` (centres undefined) gave AMA1 RON2 block inconclusive, Pf growth 48h -14%, Pf growth 96h inconclusive and SARS PLpro yeast 1%.

Compound activity deposited in PubChem by National Center for Advancing Translational Sciences (NCATS).
